Source: ChEMBL document CHEMBL2218924, “A broad activity screen in support of a chemogenomic map for kinase signalling research and drug discovery” (Biochem J, 2013)

Key:
[1] = target: T1, Dual specificity tyrosine-phosphorylation-regulated kinase 2 (Homo sapiens) (UniProt Q92630); settings: at 10 µM
T1 sequence (whole entry): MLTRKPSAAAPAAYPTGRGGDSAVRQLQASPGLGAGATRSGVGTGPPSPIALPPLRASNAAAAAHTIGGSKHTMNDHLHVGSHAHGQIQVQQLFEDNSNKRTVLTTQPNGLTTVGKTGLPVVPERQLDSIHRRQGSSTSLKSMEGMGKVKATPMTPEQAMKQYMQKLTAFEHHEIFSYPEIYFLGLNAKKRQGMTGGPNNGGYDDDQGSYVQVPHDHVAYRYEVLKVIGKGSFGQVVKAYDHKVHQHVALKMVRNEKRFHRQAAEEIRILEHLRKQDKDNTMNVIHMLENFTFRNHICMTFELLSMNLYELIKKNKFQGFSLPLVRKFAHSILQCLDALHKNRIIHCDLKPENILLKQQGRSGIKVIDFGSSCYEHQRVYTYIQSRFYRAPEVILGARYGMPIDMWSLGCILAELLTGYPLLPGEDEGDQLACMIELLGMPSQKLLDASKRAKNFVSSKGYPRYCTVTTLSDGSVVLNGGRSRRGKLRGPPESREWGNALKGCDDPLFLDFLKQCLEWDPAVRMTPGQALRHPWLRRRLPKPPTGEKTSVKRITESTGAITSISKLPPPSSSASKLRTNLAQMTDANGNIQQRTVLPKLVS

[2] = target: Ephrin type-A receptor 2 (Homo sapiens) (UniProt P29317); settings: at 1 µM
Chain of Ephrin type-A receptor 2 (Homo sapiens) (P29317 whole entry): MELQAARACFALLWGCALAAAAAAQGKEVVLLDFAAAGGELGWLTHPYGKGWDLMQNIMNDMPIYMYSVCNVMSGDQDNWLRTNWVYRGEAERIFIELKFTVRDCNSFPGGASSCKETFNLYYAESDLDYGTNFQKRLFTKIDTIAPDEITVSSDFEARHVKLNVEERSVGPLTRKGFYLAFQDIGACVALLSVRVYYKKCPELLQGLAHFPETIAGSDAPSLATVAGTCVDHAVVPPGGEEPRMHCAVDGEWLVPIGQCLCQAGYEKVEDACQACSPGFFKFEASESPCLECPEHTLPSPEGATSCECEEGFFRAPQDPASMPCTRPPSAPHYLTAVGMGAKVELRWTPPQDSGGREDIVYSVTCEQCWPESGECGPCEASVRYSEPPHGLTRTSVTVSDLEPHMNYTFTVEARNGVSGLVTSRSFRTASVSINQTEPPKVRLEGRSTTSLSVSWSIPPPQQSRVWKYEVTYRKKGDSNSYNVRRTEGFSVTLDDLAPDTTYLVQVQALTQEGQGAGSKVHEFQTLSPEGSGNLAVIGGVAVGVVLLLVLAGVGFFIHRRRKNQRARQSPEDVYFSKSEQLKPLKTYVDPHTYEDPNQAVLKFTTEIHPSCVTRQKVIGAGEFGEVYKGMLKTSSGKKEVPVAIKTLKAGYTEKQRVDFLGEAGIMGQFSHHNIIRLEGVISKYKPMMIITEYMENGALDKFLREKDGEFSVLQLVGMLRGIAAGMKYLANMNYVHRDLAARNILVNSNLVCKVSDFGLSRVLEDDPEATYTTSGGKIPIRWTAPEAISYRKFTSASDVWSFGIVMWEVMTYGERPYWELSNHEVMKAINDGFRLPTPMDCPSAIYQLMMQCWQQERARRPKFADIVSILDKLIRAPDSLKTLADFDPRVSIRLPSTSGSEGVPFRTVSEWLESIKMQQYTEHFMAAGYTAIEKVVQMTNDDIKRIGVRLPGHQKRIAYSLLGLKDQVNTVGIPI

[3] = target: Ephrin type-A receptor 2 (Homo sapiens) (UniProt P29317); settings: at 10 µM
[4] = target: T2, Serine/threonine-protein kinase 17A (Homo sapiens) (UniProt Q9UEE5); settings: at 1 µM
T2 sequence (whole entry): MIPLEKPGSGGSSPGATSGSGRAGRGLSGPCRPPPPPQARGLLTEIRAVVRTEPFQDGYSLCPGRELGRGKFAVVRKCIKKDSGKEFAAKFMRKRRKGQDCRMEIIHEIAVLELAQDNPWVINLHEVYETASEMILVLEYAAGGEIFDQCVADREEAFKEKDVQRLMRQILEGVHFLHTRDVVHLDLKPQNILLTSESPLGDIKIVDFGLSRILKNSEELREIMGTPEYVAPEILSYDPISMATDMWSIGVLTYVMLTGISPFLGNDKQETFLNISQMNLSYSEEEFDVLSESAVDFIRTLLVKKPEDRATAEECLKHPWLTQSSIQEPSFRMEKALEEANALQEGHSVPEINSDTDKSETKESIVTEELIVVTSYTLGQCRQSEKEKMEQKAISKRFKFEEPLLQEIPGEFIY

[5] = target: T2, Serine/threonine-protein kinase 17A (Homo sapiens); settings: at 10 µM
[6] = target: T1, Dual specificity tyrosine-phosphorylation-regulated kinase 2 (Homo sapiens); settings: at 1 µM
[7] = target: T3, Ephrin type-A receptor 1 (Homo sapiens) (UniProt P21709); settings: at 1 µM
T3 sequence (whole entry): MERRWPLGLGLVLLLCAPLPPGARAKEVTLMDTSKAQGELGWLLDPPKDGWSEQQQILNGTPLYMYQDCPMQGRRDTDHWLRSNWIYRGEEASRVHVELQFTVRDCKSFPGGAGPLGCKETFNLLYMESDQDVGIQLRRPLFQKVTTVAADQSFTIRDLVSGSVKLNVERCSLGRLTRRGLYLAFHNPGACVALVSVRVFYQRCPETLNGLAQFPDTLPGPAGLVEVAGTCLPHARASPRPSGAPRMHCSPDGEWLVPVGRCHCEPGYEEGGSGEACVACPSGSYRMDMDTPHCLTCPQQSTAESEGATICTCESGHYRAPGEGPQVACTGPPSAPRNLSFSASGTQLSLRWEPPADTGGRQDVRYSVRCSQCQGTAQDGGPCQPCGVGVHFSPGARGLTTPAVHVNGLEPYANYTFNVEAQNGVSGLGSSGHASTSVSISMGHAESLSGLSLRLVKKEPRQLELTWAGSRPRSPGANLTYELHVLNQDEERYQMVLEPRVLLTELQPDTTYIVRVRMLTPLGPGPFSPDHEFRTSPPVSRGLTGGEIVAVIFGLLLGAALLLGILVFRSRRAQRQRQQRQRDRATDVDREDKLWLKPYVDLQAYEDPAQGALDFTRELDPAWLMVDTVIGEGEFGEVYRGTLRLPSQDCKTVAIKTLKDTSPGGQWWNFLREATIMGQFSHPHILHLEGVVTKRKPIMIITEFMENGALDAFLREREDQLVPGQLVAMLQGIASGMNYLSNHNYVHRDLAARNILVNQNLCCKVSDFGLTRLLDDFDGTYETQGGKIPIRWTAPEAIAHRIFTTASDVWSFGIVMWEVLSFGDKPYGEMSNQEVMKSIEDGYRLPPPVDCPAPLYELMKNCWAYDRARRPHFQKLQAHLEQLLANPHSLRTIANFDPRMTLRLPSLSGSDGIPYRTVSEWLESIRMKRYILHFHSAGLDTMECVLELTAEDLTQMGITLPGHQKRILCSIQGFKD

[8] = target: T3, Ephrin type-A receptor 1 (Homo sapiens); settings: at 10 µM
[9] = target: T4, Ephrin type-A receptor 3 (Homo sapiens) (UniProt P29320); settings: at 1 µM
T4 sequence (whole entry): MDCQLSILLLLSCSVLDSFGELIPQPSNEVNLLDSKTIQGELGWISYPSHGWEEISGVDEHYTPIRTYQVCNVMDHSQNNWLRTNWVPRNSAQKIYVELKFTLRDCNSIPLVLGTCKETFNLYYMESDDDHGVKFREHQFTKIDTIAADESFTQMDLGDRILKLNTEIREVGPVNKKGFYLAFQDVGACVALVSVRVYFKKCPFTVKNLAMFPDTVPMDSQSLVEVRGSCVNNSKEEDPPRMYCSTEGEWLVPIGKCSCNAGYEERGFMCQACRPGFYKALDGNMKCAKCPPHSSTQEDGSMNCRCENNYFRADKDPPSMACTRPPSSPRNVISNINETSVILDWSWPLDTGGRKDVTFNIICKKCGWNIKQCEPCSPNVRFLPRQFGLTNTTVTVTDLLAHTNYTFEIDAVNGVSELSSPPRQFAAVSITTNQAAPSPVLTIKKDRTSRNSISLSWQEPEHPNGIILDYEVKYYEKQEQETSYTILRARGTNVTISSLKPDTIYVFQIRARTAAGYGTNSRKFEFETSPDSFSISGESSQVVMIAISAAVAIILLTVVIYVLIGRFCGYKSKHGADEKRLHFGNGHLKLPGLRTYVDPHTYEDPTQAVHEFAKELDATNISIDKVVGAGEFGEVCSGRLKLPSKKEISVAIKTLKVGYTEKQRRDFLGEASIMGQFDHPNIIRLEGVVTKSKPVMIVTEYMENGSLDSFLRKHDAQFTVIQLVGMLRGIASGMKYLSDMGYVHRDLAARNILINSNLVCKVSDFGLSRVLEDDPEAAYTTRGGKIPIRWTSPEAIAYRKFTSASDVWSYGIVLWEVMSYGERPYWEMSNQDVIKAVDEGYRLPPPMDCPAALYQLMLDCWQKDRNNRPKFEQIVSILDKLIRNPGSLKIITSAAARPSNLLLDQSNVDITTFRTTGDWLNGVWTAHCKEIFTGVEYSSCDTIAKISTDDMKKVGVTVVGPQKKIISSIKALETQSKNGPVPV

[10] = target: Epidermal growth factor receptor (Homo sapiens) (UniProt P00533); settings: at 10 µM
Chain of Epidermal growth factor receptor (Homo sapiens) (P00533 whole entry): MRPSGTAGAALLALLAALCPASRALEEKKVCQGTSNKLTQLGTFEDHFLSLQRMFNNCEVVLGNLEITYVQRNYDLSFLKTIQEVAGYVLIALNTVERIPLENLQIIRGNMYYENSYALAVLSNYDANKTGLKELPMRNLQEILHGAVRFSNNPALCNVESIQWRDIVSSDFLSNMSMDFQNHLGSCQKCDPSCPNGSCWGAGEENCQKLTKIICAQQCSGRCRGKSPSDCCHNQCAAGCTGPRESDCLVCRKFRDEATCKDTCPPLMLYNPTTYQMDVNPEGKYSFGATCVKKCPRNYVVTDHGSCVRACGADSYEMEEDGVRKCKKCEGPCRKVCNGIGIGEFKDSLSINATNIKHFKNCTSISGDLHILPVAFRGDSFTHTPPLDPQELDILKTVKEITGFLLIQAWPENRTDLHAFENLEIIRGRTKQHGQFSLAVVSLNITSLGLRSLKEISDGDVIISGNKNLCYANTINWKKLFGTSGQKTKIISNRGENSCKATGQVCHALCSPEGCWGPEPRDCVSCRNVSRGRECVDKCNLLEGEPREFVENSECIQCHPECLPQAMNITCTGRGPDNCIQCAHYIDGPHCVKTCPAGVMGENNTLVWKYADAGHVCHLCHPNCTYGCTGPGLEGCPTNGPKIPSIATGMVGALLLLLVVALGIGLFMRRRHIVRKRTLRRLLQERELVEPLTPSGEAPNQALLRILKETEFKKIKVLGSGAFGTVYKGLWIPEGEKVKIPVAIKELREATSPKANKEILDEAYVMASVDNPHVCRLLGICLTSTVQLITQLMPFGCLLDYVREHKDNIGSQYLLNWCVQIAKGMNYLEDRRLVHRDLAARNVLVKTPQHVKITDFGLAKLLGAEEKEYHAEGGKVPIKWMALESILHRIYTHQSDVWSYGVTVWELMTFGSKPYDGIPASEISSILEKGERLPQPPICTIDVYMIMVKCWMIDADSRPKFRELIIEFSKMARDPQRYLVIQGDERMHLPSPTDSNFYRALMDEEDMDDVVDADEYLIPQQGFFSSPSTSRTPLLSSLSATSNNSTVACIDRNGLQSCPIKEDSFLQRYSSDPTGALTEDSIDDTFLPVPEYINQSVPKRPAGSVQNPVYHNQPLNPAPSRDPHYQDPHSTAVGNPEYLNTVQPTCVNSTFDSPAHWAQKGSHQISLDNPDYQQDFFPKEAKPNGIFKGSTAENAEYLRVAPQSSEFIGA

Compound	residual activity [1] [%]	residual activity [2] [%]	residual activity [3] [%]	residual activity [4] [%]	residual activity [5] [%]	residual activity [6] [%]	residual activity [7] [%]	residual activity [8] [%]	residual activity [9] [%]	residual activity [10] [%]
CCc1nc(-c2ccc(OC)cc2)[nH]c1-c1ccncc1	34	105	105							
COc1cc2ncnc(Nc3ccc(OCc4ccccc4)cc3)c2cc1OC	94	125	108	116	95	102	94	104	115	
COc1ccc2c(c[n+](C)c3c4cc5c(cc4ccc23)OCO5)c1OC	96		100		77		94			
O=C1NC(=O)c2c1c1c3ccccc3n3c1c1c2c2ccccc2n1C1CCC3O1	58	94	98	16	8	91				
CCn1cnc2c(Nc3cccc(Cl)c3)nc(N[C@@H]3CCCC[C@@H]3N)nc21	85	66	24	90	83		15	3	61	95
C[S+]([O-])c1ccc(-c2nc(-c3ccc(F)cc3)c(-c3ccncc3)[nH]2)cc1 (configuration not stated)	98	95	62	123	103	115	90	26	105	
O=C1Nc2ccc3ncsc3c2/C1=C/c1c[nH]cn1	-5	77	31	1	1	1	58	24	82	
O=[N+]([O-])/C=C/c1ccc2c(c1)OCO2	106	106	115	119	63	101	95	102	115	
O=c1[nH]c2ccccc2n1C1CCN(Cc2ccc(-c3nc4cc5[nH]cnc5cc4nc3-c3ccccc3)cc2)CC1	98	103	95	126	112	111	102	90	112	
O=C1c2ccccc2-c2nc3nnnn3nc21	100	107	116	108	114	101	100	123		
COc1ccc2c(c1)/C(=C/c1cnc[nH]1)C(=O)N2	16					77				97
COC(=O)[C@@]1(O)C[C@H]2O[C@]1(C)n1c3ccccc3c3c4c(c5c6ccccc6n2c5c31)C(=O)NC4	-4	44	8	0	1	2	3	0	42	
N/C(=N\[N+](=O)[O-])N/N=C\c1ccc(-c2cccc([N+](=O)[O-])c2)o1	95			76	87	90		97	97	
COc1cc(OC)c(/C=C2\C(=O)Nc3ccccc32)c(OC)c1	93	88	93			102	89	82	97	
CC(C)(C)c1cc(C=C(C#N)C#N)cc(Br)c1O	101	107	104	147	100	107	115	130	122	
CC(C)[C@H](CO)Nc1nc(Nc2cccc(Cl)c2)c2ncn(C(C)C)c2n1	86	69	27	116	92	99	69	14	86	
c1cc(-c2cnn3cc(-c4ccc(OCCN5CCCCC5)cc4)cnc23)ccn1	7	59	8	19	7	52	17	1	58	
